This is part of a sample that, as a whole, favours compounds with a hit. Of some 83,000 tested, about 20% had one in any assay.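 Plates (96-well) were seeded with cells, treated with compound at one concentration, and incubated for 48 hours before percent growth was determined.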 A number with no mark means an inactive call. The source made the active and inactive calls. How the source made its calls: active means growth percent below 10; inactive means the rest.

Holding throughout (test): NCI-60 one-dose screen, 48 h (100 = growth as untreated, 0 = no growth, -100 = all killed)
What all share (conditions): 10 µM unless noted

The subject of experiment [1] is K-562 leukemia.
Experiment [2] concerns MALME-3M melanoma.
Experiment [3] relates to MDA-MB-231 breast.
Experiment [4] has as its system RXF 393 renal.
In experiment [5] the test system is SF-268 CNS.
Experiment [6] deals with SF-295 CNS.
Experiment [7] deals with SF-539 CNS.
Experiment [8] has as its system UACC-257 melanoma.
Experiment [9] has as its system M14 melanoma.
For experiment [10], the system named is HCT-15 colon.
Experiment [11] has as its system HT29 colon.
Experiment [12] concerns SNB-75 CNS.
The test system of experiment [13] is SNB-19 CNS.
The subject of experiment [14] is U251 CNS.
Experiment [15] relates to PC-3 prostate.
Experiment [16] relates to SK-MEL-5 melanoma.
Experiment [17] has as its system UACC-62 melanoma.
In experiment [18] the test system is LOX IMVI melanoma.
Experiment [19] relates to SK-MEL-28 melanoma.

`COc1cc(/C=C/C(=O)c2c(C)nc3ccccc3c2C)ccc1OCCCOc1cc2c(cc1OC)C(=O)N1CCC[C@H]1C=N2`: the growth is -10.8% (active) in [1]; -37.2% (active) in experiment [2]; -35.6% (active) in experiment [3]; -83.7% (active) in experiment [4]; -47.9% (active) in [5]; -47.6% (active) in experiment [6]. In addition, the growth in [7] was -87% (active); in experiment [8], -1.91% (active); in [9], -45.2% (active); in experiment [10] it was -25.9% (active); in experiment [11], -71.9% (active); in experiment [12] it was -76.8% (active). In addition, the growth in [13] was -49.8% (active); in [14] it was -66.4% (active); in experiment [15], -15.9% (active); in experiment [16], -98.8% (active); in experiment [17], -81.3% (active); in experiment [18] it was -99.3% (active). Further, the growth in experiment [19] was -63.1% (active).
Regarding `CC(C)=CCC[C@H](C)c1ccc(C)c2c1OCN(CCO)C2`, the growth in experiment [1] is 77.7%; in [2] it was 89.5%; in [3], 88.8%; in experiment [4], 52.4%; in [6] it was 98.6%; in [7], 88.2%. Also, the growth is 92.3% in [8]; 90.9% in [9]; 105% in experiment [10]; 68.7% in experiment [11]; 58.7% in experiment [12]; 57.9% in experiment [13]. Moreover, the growth in experiment [14] was 85.1%; in experiment [15], 76.9%; in experiment [16] it was 81.2%; in [17], 96.1%; in experiment [18], 100%; in experiment [19] it was 111%.
Take `CO[C@@]12[C@@H]3NC3CN1C1=C(C(=O)C(N)=C(C)C1=O)[C@@H]2COC(N)=O` (some centres undefined): the growth is 28.7% in [1]; -12% (active) in experiment [2]; 67.5% in [3]; 11.9% in experiment [4]; 5.61% (active) in experiment [6]; 11.8% in experiment [7]. The growth is -11.7% (active) in [8]; 2.4% (active) in experiment [9]; 26.4% in experiment [10]; -18.1% (active) in experiment [11]; 2.19% (active) in experiment [12]; 18.3% in experiment [13]. Besides, the growth in experiment [14] is 13.4%; in [15], 41.8%; in experiment [16], -96% (active); in experiment [17], -15.9% (active); in experiment [18], -50.2% (active); in [19], 23%.
As to `CCN(CC)c1ccc(C(=N)c2ccc(N(C)C)cc2)cc1`, the growth in [1] is 4.01% (active); in [2], 31.9%; in experiment [3], 17.8%; in experiment [4], 12.8%; in experiment [6], -13.1% (active); in [7], -37.4% (active). Also, the growth is -3.29% (active) in experiment [8]; -44.4% (active) in experiment [9]; 10.9% in experiment [10]; 0.0991% (active) in experiment [11]; 3.16% (active) in [12]; 28.2% in experiment [13]. Also, the growth is 3.54% (active) in experiment [14]; 5.51% (active) in [15]; -80.1% (active) in [16]; 5.14% (active) in experiment [17]; 19.1% in experiment [18]; 26.5% in experiment [19].
As to `O=[N+]([O-])c1ccccc1CN1CCCCC1`, the growth in [1] was 136%; in experiment [2], 121%; in experiment [3], 105%; in [4] it was 104%; in experiment [5], 112%; in [6], 112%. Besides, the growth was 104% in experiment [7]; 110% in [8]; 114% in [9]; 107% in experiment [10]; 113% in experiment [11]; 87.8% in experiment [12]. Moreover, the growth in experiment [13] is 106%; in [14] it was 110%; in [15] it was 91.6%; in experiment [16], 105%; in [17], 103%; in experiment [18] it was 96.6%. Also, the growth in [19] was 117%.
On to `O=C(CSc1ccc(Cl)cc1)Nc1ccc(-c2nc3ccccc3s2)c(Cl)c1`, for which the growth in [1] was 34.3%; in experiment [2], 108%; in [3], 93.8%; in [4] it was 78.7%; in [6], 22.3%; in experiment [7], 93.1%. Besides, the growth in experiment [8] is 84.5%; in [9] it was 75.4%; in experiment [10] it was 39.6%; in [12], 79.1%; in experiment [13], 62.7%; in [14], 52.9%. Further, the growth in experiment [15] was 30.9%; in experiment [16] it was 79%; in [17] it was 58.4%; in [18], 63.2%; in experiment [19], 108%.
`COc1ccc(Br)c2ccccc12`: the growth in experiment [1] was 94.3%; in experiment [2], 121%; in experiment [3] it was 123%; in experiment [4], 109%; in experiment [5], 108%; in experiment [6], 110%. Further, the growth was 109% in experiment [7]; 100% in [8]; 101% in experiment [9]; 110% in experiment [10]; 110% in experiment [11]; 93.7% in experiment [12]. The growth was 116% in experiment [13]; 114% in experiment [14]; 102% in experiment [15]; 107% in [16]; 107% in experiment [17]; 101% in experiment [18]. Also, the growth in experiment [19] was 122%.
As to `CCOC(=O)NNc1cccc(Cl)c1`, the growth in [1] is 102%; in experiment [2] it was 93.6%; in experiment [3], 76.3%; in experiment [4], 100%; in experiment [5], 110%; in experiment [6] it was 109%. The growth in [7] is 99.8%; in experiment [8] it was 103%; in [9], 104%; in experiment [10] it was 107%; in experiment [11], 109%; in [12], 77.2%. Also, the growth is 100% in experiment [14]; 89.7% in [15]; 101% in experiment [16]; 83.8% in experiment [17]; 92.8% in experiment [18]; 109% in [19].
Consider `COc1cc(/C=C2\C(=O)Nc3ccc(N(C)C)cc32)cc(OC)c1OC`, for which the growth in experiment [1] was 21.8%; in experiment [2], 37.2%; in experiment [3], 24.3%; in experiment [4], -45% (active); in [6], 7.29% (active); in [7], 10.3%. Further, the growth in experiment [8] is -11% (active); in experiment [9], -3.91% (active); in [10] it was 17%; in [11] it was 9.36% (active); in experiment [12] it was -17.1% (active); in [13] it was 36.2%. For the same compound, the growth in [14] was 11.4%; in experiment [15], 35%; in experiment [16], 21.5%; in [17] it was -0.443% (active); in experiment [18], 32.8%; in experiment [19], 43.4%.

The values above are taken from PubChem BioAssay (NCI).
